This is a sample that favours compounds with a hit; in the whole collection about 3.1% have one here.
PLK1 PBD block = blocks phosphopeptide binding to human PLK1 polo-box domain | P53350 | Plk1 PBD binding of FITC phosphopeptide, fluorescence polarization | Potency, µM, for the others: max response, negative = inhibition, actives largely listed as inhibitors | actives 2.8% (n = 360,000); also: series mostly up to about 57 µM; % is scaled to controls: 0 for no effect and ±100 for the full control effect; nearly all actives have a fitted effect of over 65% in size
ASM inhibitor = human S-ASM enzyme inhibition. actives 0.006% (n = 340,000). Potency, µM (titrated, usually from 57.5 µM), for the others: at the highest dose activity change, negative = inhibition, usual class: inhibitors. P17405. placental ASM, HMU-PC fluorogenic substrate, 60 min
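Human placenta-derived ASM preincubated with compound 10 min at room temperature, then reacted with 9 uM (final) fluorogenic HMU-PC substrate for 60 min at 37 C. Stop solution raises pH to 10; fluorescence read at Ex 386/Em 447 nm.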
TDP1 block = blocks human tyrosyl-DNA phosphodiesterase 1 | recombinant TDP1, AlphaScreen DNA substrate cleavage | Potency, µM (highest dose often 130 µM), for the others: at the top dose activity change, negative = inhibition, usual class: inhibitors | actives 0.28% (n = 350,000) | AID 485290; also: % is scaled to controls: 0 for no effect and ±100 for the full control effect; nearly all actives have a fitted effect of over 40% in size
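Recombinant E. coli-expressed Tdp1 (1 nM) preincubated with compound 15 min at RT, then 5'-biotin/3'-phosphotyrosine-FITC DNA substrate (15 nM) added for 5 min. AlphaScreen beads (10 ug/ml) added, 10 min RT; tyrosine-FITC cleavage read as signal loss.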
Tb PFK inh = inhibitors of T. brucei phosphofructokinase. O15648. T. brucei PFK, ADP-Glo luminescence. Potency, µM (highest dose often 57.5 µM), inactives show at the top dose activity, negative = inhibition, most hits filed as inhibitors. actives 0.17% (n = 330,000). AID 485367;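 also: 0% = uninhibited 1x PFK enzyme wells and -100% = no-enzyme wells; nearly all actives have a fitted effect of over 60% in size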
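1.25 nM PFK with 0.5 mM F6P and 0.1 mM ATP in 0.1 M TEA pH 8.0, 5 mM MgCl2, incubated 45 min at room temperature; ADP measured by ADP-Glo luminescence; compounds titrated up to 57 uM.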
VDR inh = vitamin D3 receptor (human) inhibition; P11473; Potency, µM, for inactives: max response, negative = inhibition, most hits filed as inhibitors; AID 504847; VDR-SRC2-3 peptide fluorescence polarization, 2 h; actives 0.93% (n = 400,000); also: % is scaled to controls: 0 for no effect and ±100 for the full control effect
Target sequence (P11473 whole entry, looked up): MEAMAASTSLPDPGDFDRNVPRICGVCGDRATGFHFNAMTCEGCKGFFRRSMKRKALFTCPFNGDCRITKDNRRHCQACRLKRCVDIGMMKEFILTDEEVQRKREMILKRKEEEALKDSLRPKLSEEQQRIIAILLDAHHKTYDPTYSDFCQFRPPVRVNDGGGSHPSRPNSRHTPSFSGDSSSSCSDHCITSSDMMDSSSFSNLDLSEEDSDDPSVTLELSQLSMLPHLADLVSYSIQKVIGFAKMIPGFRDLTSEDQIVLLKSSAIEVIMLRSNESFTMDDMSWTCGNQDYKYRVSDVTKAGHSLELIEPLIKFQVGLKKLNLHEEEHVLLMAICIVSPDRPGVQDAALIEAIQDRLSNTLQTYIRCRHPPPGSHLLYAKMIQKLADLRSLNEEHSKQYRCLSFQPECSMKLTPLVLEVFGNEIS
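Signal is fluorescence polarization, reporting how far test compounds block the interaction of VDR with the SRC2-3 coregulator peptide after a 2 h room-temperature incubation.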
Pin1 inhibitor = blocks the human prolyl isomerase Pin1; actives 0.009% (n = 390,000); Potency, µM (top dose mostly 115 µM), for the others: top-dose activity, negative = inhibition, most hits filed as inhibitors; Pin1 FP peptide displacement, HiFluor488, 10 min; AID 504891; Q13526; active = well fitted inhibition curve with a large enough effect in the polarisation, with a control signal flat, not every such curve was filed as active; inconclusive = small, poorly fitted or top-dose-only effect, or effect the other way, or a change in a side signal; inactive = no such curve, though single readings can be large or run the other way; the % refers to the polarisation; also: % is scaled to controls: 0 for no effect and ±100 for the full control effect
Numbers without * were called inactive; [ ] = remark or other dose. Unless noted, calls follow the shape of the dose curve; as a rule, active = well fitted curve in the direction sought with a large enough effect; inconclusive = small, poorly fitted or top-dose-only effect, or another doubt; inactive = no such curve, though single readings can be large; an effect the other way counts as inactive or inconclusive. Potency is read from the fitted curve at half-maximal effect.

How did O=c1c2[nH]c3ccccc3c2nc(SCc2cccc(F)c2)n1-c1ccccc1 do in these assays?
TDP1 block: 5.5%; VDR inh: 14.8%; Pin1 inhibitor: 3.9%

What do the screens show for `O=C1N/C(=N/NC(=O)c2cccc3ccccc23)S/C1=C\c1ccccc1OCc1ccccc1`?
PLK1 PBD block: 26.7µM*; ASM inhibitor: 0.0%; TDP1 block: 10.1%; Tb PFK inh: -4.0%; VDR inh: -4.0%; Pin1 inhibitor: 23.0%

What do the screens show for `Cn1c(N)c(C(=O)COC(=O)CSc2ccccc2)c(=O)n(C)c1=O`?
PLK1 PBD block: -7.5%; ASM inhibitor: 2.8%; TDP1 block: 0.0%; Tb PFK inh: 4.6%; VDR inh: -0.8%; Pin1 inhibitor: -2.9%

Results for CCCOc1ccc(C(=O)NNC(=S)NC(=O)c2cccs2)cc1 ?
PLK1 PBD block: 29.9µM*; ASM inhibitor: -8.1%; TDP1 block: 8.5%; Tb PFK inh: 0.6%; VDR inh: -20.9%; Pin1 inhibitor: -2.0%

What do the screens show for `COc1ccc(C)cc1NC(=O)C(OC(=O)c1ccc([N+](=O)[O-])o1)c1ccccc1` (stereo unspecified)?
PLK1 PBD block: 26.7µM*; ASM inhibitor: -4.5%; TDP1 block: 5.9%; Tb PFK inh: 3.5%; VDR inh: -5.3%; Pin1 inhibitor: -2.2%

Results for C[C@H]1Cc2c(-c3ccccc3)nc3c(c2CO1)CN(C(=O)C1CCCCC1)CC3 ?
TDP1 block: 6.8%[12.3 µM]

How did CCCCCC(=O)Cc1cc(O)cc2c1C(=O)Oc1cc(O)c(C(=O)O)c(CCCCC)c1O2 do in these assays?
PLK1 PBD block: 23.8µM*; ASM inhibitor: -0.2%; Tb PFK inh: -0.3%; VDR inh: inconclusive

Results for CCCCC(CC)CNC(=O)c1ccc(Cn2c(=O)[nH]c3cc(OC)c(OC)cc3c2=O)cc1 (stereo unspecified) ?
TDP1 block: 0.0%; VDR inh: -14.4%; Pin1 inhibitor: -3.4%

How did COc1ccc(C(=O)[C@H]2[C@H]3C(=O)N(c4ccc(OC(C)=O)cc4)C(=O)[C@H]3C3C=CC=NN32)cc1 (stereo partly specified) do in these assays?
PLK1 PBD block: -4.8%; ASM inhibitor: 0.8%; Tb PFK inh: 4.8%; VDR inh: 7.1%; Pin1 inhibitor: inconclusive

Results for CCC1(C)N([O-])C(C)=C(c2ccccc2)[N+]1=O (stereo unspecified) ?
PLK1 PBD block: -2.3%; ASM inhibitor: -0.9%; TDP1 block: -3.9%; Tb PFK inh: 2.6%; VDR inh: 1.1%; Pin1 inhibitor: -2.4%

What do the screens show for `CCCCOc1ccc(/C=C/C(=O)Nc2ccc(C(N)=O)cc2)cc1`?
PLK1 PBD block: -5.8%; ASM inhibitor: -0.2%; TDP1 block: -2.7%; Tb PFK inh: -0.5%; VDR inh: 79.4µM*; Pin1 inhibitor: 0.6%

Results for O=C(O)[C@H](Cc1ccccc1)N1C(=O)c2c(Cl)c(Cl)c(Cl)c(Cl)c2C1=O ?
PLK1 PBD block: 26.7µM*; ASM inhibitor: 8.4%; Tb PFK inh: 1.8%; VDR inh: inconclusive; Pin1 inhibitor: -14.0%

Results for O=C(Nc1ccc(F)cc1)c1nc2c(nnn2Cc2cccc3ccccc23)c(=O)[nH]1 ?
PLK1 PBD block: 23.8µM*; ASM inhibitor: 6.5%; Tb PFK inh: -1.0%; VDR inh: 26.1%; Pin1 inhibitor: 24.3%

How did CC1(C)CC(=O)c2cc(NC(=O)c3ccccc3)c(=O)oc2C1 do in these assays?
PLK1 PBD block: 26.7µM*; ASM inhibitor: -2.9%; TDP1 block: 8.2%; Tb PFK inh: 0.4%; VDR inh: -28.6%; Pin1 inhibitor: -9.6%

Results for Clc1ccccc1Cn1nnc2c(N3CCCC3)ncnc21 ?
PLK1 PBD block: -1.6%; ASM inhibitor: -1.7%; TDP1 block: 0.0%; Tb PFK inh: 1.8%; VDR inh: -6.2%; Pin1 inhibitor: 0.6%

Results for COc1ccc(-n2cc(C(=O)O)c3ccccc3c2=O)cc1 ?
PLK1 PBD block: -4.5%; ASM inhibitor: 0.4%; TDP1 block: 0.5%; Tb PFK inh: 5.2%; VDR inh: -8.9%; Pin1 inhibitor: -11.3%

What do the screens show for `COc1cc(Cl)c(C)cc1N1C(=O)CN(Cc2ccccc2)C1=S`?
PLK1 PBD block: 23.8µM*; ASM inhibitor: 2.4%; Tb PFK inh: -1.4%; VDR inh: -25.5%; Pin1 inhibitor: -9.1%
